Hit rate of the full screen: of about 5,600 compounds, about 150 (2.7%) showed an effect of 50% or more. Only a selection was taken, and strong results are over-represented in it overall.

This test has as its target T1, Protein deacetylase HDAC6 (Homo sapiens) (UniProt Q9UBN7).
T1 sequence (whole entry): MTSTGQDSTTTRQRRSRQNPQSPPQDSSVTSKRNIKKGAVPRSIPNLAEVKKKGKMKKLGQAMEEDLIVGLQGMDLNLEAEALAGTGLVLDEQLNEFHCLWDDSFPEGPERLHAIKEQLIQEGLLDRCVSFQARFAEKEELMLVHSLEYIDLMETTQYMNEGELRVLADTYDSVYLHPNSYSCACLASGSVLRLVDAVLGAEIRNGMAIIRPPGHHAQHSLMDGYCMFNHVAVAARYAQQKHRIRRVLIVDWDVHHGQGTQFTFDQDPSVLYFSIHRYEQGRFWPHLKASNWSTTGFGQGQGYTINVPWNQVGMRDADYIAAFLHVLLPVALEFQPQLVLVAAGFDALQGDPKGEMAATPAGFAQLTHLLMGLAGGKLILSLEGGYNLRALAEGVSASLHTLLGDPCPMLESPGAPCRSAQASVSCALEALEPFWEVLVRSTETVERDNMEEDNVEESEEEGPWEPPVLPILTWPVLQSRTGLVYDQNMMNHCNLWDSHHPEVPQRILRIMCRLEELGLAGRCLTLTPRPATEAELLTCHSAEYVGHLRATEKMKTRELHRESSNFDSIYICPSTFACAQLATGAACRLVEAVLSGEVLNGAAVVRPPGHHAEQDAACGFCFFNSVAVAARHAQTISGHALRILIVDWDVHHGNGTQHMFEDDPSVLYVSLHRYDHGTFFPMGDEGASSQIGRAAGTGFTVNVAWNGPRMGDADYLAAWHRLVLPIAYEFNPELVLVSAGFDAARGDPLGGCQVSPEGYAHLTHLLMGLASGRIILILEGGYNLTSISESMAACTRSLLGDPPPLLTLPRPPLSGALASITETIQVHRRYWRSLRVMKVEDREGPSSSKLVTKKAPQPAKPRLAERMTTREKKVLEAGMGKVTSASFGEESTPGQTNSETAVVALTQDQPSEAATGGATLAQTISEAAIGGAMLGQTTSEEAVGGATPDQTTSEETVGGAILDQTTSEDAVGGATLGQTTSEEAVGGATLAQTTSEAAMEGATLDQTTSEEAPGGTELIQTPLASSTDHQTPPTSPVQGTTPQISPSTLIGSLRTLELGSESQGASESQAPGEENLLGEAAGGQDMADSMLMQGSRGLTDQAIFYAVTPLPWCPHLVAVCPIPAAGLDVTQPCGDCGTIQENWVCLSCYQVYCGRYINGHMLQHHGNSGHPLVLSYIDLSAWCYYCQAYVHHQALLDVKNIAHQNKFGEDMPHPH
The following applies: at 10 µM.

One may read the inhibition as the drop in the measured response relative to a control, in per cent. In the case of `CCCCCCCCCCCCCCCC[n+]1ccn(Cc2ccccc2)c1C`, the inhibition is -2.57%.
For the compound `COC(=O)[C@H](CC(C)C)NC(=O)c1ccc(NC[C@@H](N)CS)cc1-c1cccc2ccccc12`, the inhibition is 3.13%.
Then `CC(C)(N)c1nc(-c2ccc(OC(F)(F)F)cc2)c[nH]1`, with 3.83%; and `C[C@]12CC[C@H](O)CC1=CCC1C2CC[C@]2(C)C(n3cnc4ccccc43)=CCC12` (some centres not stated), with 10.9%.
Then `COc1ccc(-c2cc(=O)c3c(O)c(OC)c(O)cc3o2)cc1OC`, with 58.5%.
With `C[C@H](N)C(=O)O`, the inhibition was -3.75%.
Then `CNCCCC1(c2ccccc2)OC(C)(C)c2ccccc21` (configuration not stated), with -1.2%; and `CC(C)Oc1ccc2c(=O)c(-c3ccccc3)coc2c1`, with -8.43%; and `O=C(Nc1ccc(S(=O)(=O)Nc2nccs2)cc1)C(c1ccccc1)c1ccccc1`, with -1.03%.
Then `O=C(NC1CCC1)c1ccc(C#Cc2cccc(F)c2)nc1`, with 24.9%; and `O=C(/C=C/c1ccc2c(c1)OCO2)N1CCCCC1`, with 67.8%.
Then `O=C(O)C1CCCN(CCC=C(c2ccccc2)c2ccccc2)C1` (configuration not stated), with -1.71%; and `CC(C)(N)c1cc(C(=O)N[C@@H]2CCc3ccc(Oc4ccnc5c4CCC(=O)N5)cc3C2)cc(C(F)(F)F)c1`, with -1.36%; and `O=C1c2ccccc2C(=O)C1c1ccccc1`, with 0.29%.
With `COc1cc(NC(=O)c2ccc(-c3ccc(Cl)cc3)o2)cc(OC)c1`, the inhibition was 4.45%.
Then `NC(=O)c1ccc2[nH]ccc2c1`, with -7.83%; and `CC(C(=O)O)c1cccc(C(=O)c2ccccc2)c1` (configuration not stated), with 4.07%; and `COc1cc2c(=O)c(-c3ccc(O)cc3)coc2cc1O`, with 96.6%.
Regarding `COc1cc(/C=C/c2ccc(O)cc2)cc(OC)c1`, the inhibition is -1.8%.
Take `O=C(/C=C/c1ccc(O)c(O)c1)O[C@H](Cc1ccc(O)c(O)c1)C(=O)O`: the inhibition is 3.24%.
Consider `O=C(c1ccc2nccnc2c1)N1CCCCC1`, for which the inhibition was -1.26%.
`CN(C)Cc1c(C(=O)NCCOc2ccc(C(=O)NO)cc2)oc2ccccc12`: the inhibition was 97.9%.
In the case of `CCCCC1OC(=O)c2ccccc21` (configuration not stated), the inhibition stood at 4.45%.
Then `CCCCOCCOc1nc(-c2ccc(C(=O)O)c(F)c2)sc1C`, with 0.11%; and `COc1ccc2[nH]c(C(=O)c3ccccc3)cc2c1`, with 73.2%; and `COc1ccc2[nH]c(SCc3ncc(C)c(OC)c3C)nc2c1`, with 7.26%.
Then `CN[C@H](CNC(=O)N1CCC[C@@H]([C@@H](OCCNC(=O)OC)c2cccc(Cl)c2)C1)C[C@H]1CCCOC1`, with 8.55%.
For the compound `O=C(O)C(O)C(O)C(O)C(O)CO` (configuration not stated), the inhibition turned out to be -3.09%.
For the compound `O=C1S/C(=C\c2ccc(OCc3cccc(B(O)O)c3)cc2)C(=O)N1Cc1ccc(F)cc1`, the inhibition came to 8.15%.
Then `O=S1(=O)N[C@H]2CCCN2c2ccccc21`, with -6.18%; and `Cn1nnc(-c2ccc(-c3ccc(N4C[C@H](CO)OC4=O)cc3F)cn2)n1`, with 86.8%.
Then `Cc1nc(C#Cc2ccnc(Cl)c2)c(C)n1-c1ccc(F)cc1`, with -3.13%; and `COc1ccc(-c2coc3cc(O)cc(O)c3c2=O)cc1`, with 63.1%.
Then `Clc1cccc(C(c2ccc3[nH]cnc3c2)n2ccnc2)c1` (configuration not stated), with 0.23%.
In the case of `CCCCc1nc(-c2ccc(OCCCN(CC)CC)cc2)cn1-c1ccc(Oc2ccc(Cl)cc2)cc1`, the inhibition is 9.56%.
On to `O=C(O)c1cc2ccccc2s1`, for which the inhibition is -8.12%.
For the compound `Cc1cc(O)c2c(=O)c3c(O)cc(O)c4c5c(O)cc(O)c6c(=O)c7c(O)cc(C)c8c1c2c(c34)c(c78)c65`, the inhibition turned out to be 22.2%.
As for `O=c1c2ccccc2nc2n1CCc1c-2[nH]c2ccccc12`, the inhibition is 7.17%.
On to `NC(=O)CCCCn1ccc(/N=C(\N)NCC(F)(F)F)n1`, for which the inhibition was determined as -7.78%.
As for `CN1CC(=O)N=C1NC(=O)Nc1cccc(Cl)c1`, the inhibition is 90.4%.
Then `N#C/C(=C\c1cn(-c2ccccc2)c2ccccc12)C(=O)O`, with -2.69%; and `O=c1cc(-c2ccccc2)oc2cc(O)c(O)c(O)c12`, with 75.1%; and `O=C(Nc1ccc(C(O)(C(F)(F)F)C(F)(F)F)cc1)c1ccc(C(F)(F)F)cc1`, with 0.41%.
In the case of `CCOC(=O)COc1ccc2c(=O)cc(-c3ccccc3)oc2c1`, the inhibition is -3.12%.
For `CCN(CC)c1ccc(/C=N/NC(=O)c2ccc(O)cc2)cc1`, the inhibition was 49.5%.
For the compound `CC(C)C[C@H](NC(=O)OCC1c2ccccc2-c2ccccc21)C(=O)O`, the inhibition is -7.02%.
As for `Cc1cccc(/C=C/c2ccccc2)n1`, the inhibition was 98.2%.
Then `CCCCCCCCCCCCCCCC(=O)NCCO`, with -0.28%; and `CCOc1ccc(-n2c([C@@H](C)N(Cc3cccnc3)C(=O)Cc3ccc(OC(F)(F)F)cc3)nc3ncccc3c2=O)cc1`, with -2.97%.
Turning to `O=C(NO)c1ccc2[nH]c(=O)c(CCCc3ccccc3)nc2c1`, the inhibition was 97.8%.
Then `O=C(CCCCCCCn1cc(-c2cccnc2)nn1)Nc1ccccc1-c1ccccc1`, with -3.08%.
Then `CCCC[C@@H](NC(=O)[C@@H](Cc1cn(C(=O)OC)c2ccccc12)NC(=O)[C@H](CC(C)(C)C)NC(=O)N1[C@H](C)CCC[C@@H]1C)C(=O)O`, with -9.33%.

For the origin of these results see ChEMBL document CHEMBL4808148, “HDAC6 screening dataset using tau-based substrate in an enzymatic assay yields selective inhibitors and activators” (2021).
